From PubChem BioAssay
Pf growth 96h = Primary qHTS for delayed death inhibitors of the malarial parasite plastid, 96 hour incubation | 320,000 tested, 6.9% active | P. falciparum luciferase reporter growth, 96 h | Potency, µM (series often up to 28.7 µM), for the others: top-dose activity change, negative = inhibition, hits mostly inhibitors; also: potency is read from the fitted curve at half-maximal effect; % is scaled to controls: 0 for no effect and ±100 for the full control effect
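Erythrocytes infected with luciferase-expressing P. falciparum were dispensed at 2% hematocrit and 0.05% parasitemia (final), then incubated with compounds 96 hours at 37 C in 5% CO2. Luminescence after detection reagent addition reported growth.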
CHX counter = Cycloheximide Counterscreen for Small Molecule Inhibitors of Shiga Toxin. 300,000 tested, 12% active. cell reporter, cycloheximide protein synthesis inhibition counterscreen. max response, %; in the data active = max response mostly above about 13%, no sharp cut-off; inactive = mostly below about 14%; also: read at 38.3 µM for the half of the compounds with a filed dose; 0% is about no effect
Shiga toxin inh = A qHTS for Small Molecule Inhibitors of Shiga Toxin; Vero cells, Shiga toxin protein synthesis inhibition reporter; inhibition, % at 38.7 µM; 290,000 tested, 9.2% active; AID 2315, 2010; in the data active = inhibition mostly above about 28%, no sharp cut-off; inactive = mostly below about 43%; also: 0% is about no effect
NS1 inh = qHTS Assay for Inhibitors of Influenza NS1 Protein Function; Potency, µM (series often up to 46.1 µM), inactives show at the top dose activity, positive = more growth; 270,000 tested, 0.4% active; calls by dose curve; also: potency is read from the fitted curve at half-maximal effect; actives are rising curves; nearly all actives have a fitted effect of over 50% in size
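OD600 was taken as the measure of yeast growth restored by compound in an NS1-expressing S. cerevisiae strain. Cells had been washed out of glucose medium and diluted 1:100 into galactose -URA medium, pH 6.0.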
Pf growth 48h = Primary qHTS for delayed death inhibitors of the malarial parasite plastid, 48 hour incubation; P. falciparum luciferase growth in erythrocytes, 48 h; 310,000 tested, 5.9% active; Potency, µM (titrated, usually from 28.7 µM), inactives show top-dose activity change, negative = inhibition, most hits filed as inhibitors; also: potency is read from the fitted curve at half-maximal effect; % is scaled to controls: 0 for no effect and ±100 for the full control effect
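Cell-based growth assay: transgenic P. falciparum expressing firefly luciferase, cultured in red cells within RPMI 1640 containing 0.5% w/v Albumax, 24 mM bicarbonate and gentamycin. A drop in luciferase activity indicates inhibition.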
* hit, by the source's call; ? = inconclusive; · = no result given; [ ] = dose if it differs, or a comment. Only some compounds are listed: those with a hit (about 21% of all), similar ones and a draw of the others. Unless noted, calls follow the shape of the dose curve; as a rule, active = well fitted inhibition curve with a large enough effect; inconclusive = small, poorly fitted or top-dose-only effect, or another doubt; inactive = no such curve, though single readings can be large or run the other way.

SMILES | Pf growth 96h | CHX counter | Shiga toxin inh | NS1 inh | Pf growth 48h
Cn1nccc1C(=O)OCC(=O)Nc1nc(-c2ccccc2)cs1 | 24% | 24* | 54 | -50% | 78%
O=C1NCCC/C1=N/Nc1cc(F)ccc1F | 114% | 36* | 42* | -73% | 70%
O=C(Cn1cnc2scc(-c3ccccc3)c2c1=O)NCc1ccco1 | 96% | 7 | -6 | 0% | -17%
CCCC(=O)C1=C(O)C(c2cccc(Oc3ccccc3)c2)CCC1=O (stereo unspecified) | 1% | -7 | -11 | · | -2%
CCOc1ccc(NC(=O)CN(C)C(=O)CCCc2c[nH]c3ccccc23)cc1OCC | ? | · | · | · | 10µM*
CC(C)[C@H](NC(=O)N1CC(=O)Nc2ccccc21)C(=O)N1CCC(C(=O)O)CC1 | 41% | 5 | 13 | 0% | -11%
N#C/C(C(=O)NCc1ccccc1)=C1/SC(Cc2ccc(Cl)cc2)C(=O)N1c1ccccc1 (stereo unspecified) | ? | -3 | -10 | 1% | ?
COc1ccc(N2C(=O)/C(=C/c3cccs3)NC2=S)cc1 | 12% | -1 | 22* | 3% | 1%
Cc1cc(NC(=O)NC(=O)c2ccccc2F)no1 | 171% | 32* | 77* | -5% | 149%
COc1cc(SC)ccc1C(=O)OCC(=O)N1CCCC1 | 59% | 40* | 50* | 1% | 59%
CCCCC(C(=O)NC1CCCC1)N(C(=O)c1snc(C(N)=O)c1N)c1ccc(C)cc1 (stereo unspecified) | 49% | -2 | -4 | 10% | ?
Nc1[nH]c(N=NC(=O)c2ccc(F)cc2)c2ccccc12 | ? | 91* | 121* | 25% | -21%
CC(CN1CCN(C)CC1)OC(=O)c1ccc(F)cc1 (stereo unspecified) | 310% | 2 | 5 | · | -15%
Cc1ccc(/C=C/C(=O)NC2CCS(=O)(=O)C2)cc1 (stereo unspecified) | 48% | 20* | 14 | · | ?
O=C(COc1ccc([N+](=O)[O-])cc1)Nc1ccccc1C(=O)NC1CC1 | 34% | · | · | · | 3%
Cc1ccccc1CC(=O)OCC(=O)Nc1ccc(C)c(S(=O)(=O)N2CCCCC2)c1 | ? | · | · | · | 10µM*
O=C1CN(C(=O)c2cc3ccccc3o2)c2ccccc2N1 | ? | 18* | 42* | -1% | 14%
O=C(O)c1ccc(NC(=S)N2CCCCC2)cc1 | 2% | 9 | 37 | 1% | 36%
COc1ccc(C(=O)N2CCCC(CCC(=O)NCc3ccccc3F)C2)c(OC)n1 (stereo unspecified) | ? | 23* | 8 | 3% | 1%
COc1ccc(N=C(C)C2=C(O)CSC2=O)cc1 | 2% | 40* | 45 | -4% | ·
COc1ccc2cc(C(=O)NCC(=O)O)sc(=O)c2c1OC | 47% | -2 | -1 | 15% | 4%
O=S1(=O)NCC23CCC(CC21)O3 (stereo unspecified) | · | 5 | -15 | · | ·
CC1=CC(=O)NS(=O)(=O)O1 | -9% | · | · | · | -5%
CCOC(=O)N1CCN(Cc2nc3ccc([N+](=O)[O-])cc3c(=O)n2-c2ccccc2F)CC1 | 39% | -2 | -5 | 3% | ?
CCOC(=O)c1sc2nc(C)nc(NCc3ccc(Cl)cc3)c2c1C | ? | 23 | 14 | -13% | 9.3µM*
SMILES | Pf growth 96h | CHX counter | Shiga toxin inh | NS1 inh | Pf growth 48h
CCCCn1cnc2c([nH]c3cc(OC)ccc32)c1=O | -19% | 2 | 21 | -27% | -11%
COc1ccc(/C=C/C(=O)Nc2cccc(S(=O)(=O)NC3=NCCCCC3)c2)cc1 | 90% | 26* | 74* | 9% | 56%
C#CCOCCOCCOCCNc1nc(N2CCN(C(=O)CCCCCCCCCCNC(=O)Cn3cc(C[C@@H](C)O)nn3)CC2)nc(N2CCN(C(=O)CCCCCCCCCCNC(=O)[C@@H]([C@H](C)O)n3cc(C)nn3)CC2)n1 | 0.083µM* | · | · | · | 0.074µM*
COCC(C)NC(=O)c1cc2c(ccc3ccccc32)oc1=O (stereo unspecified) | 125% | 24* | 22* | -3% | -4%
O=C(NC(=S)Nc1ccccc1N1CCN(C(=O)c2ccccc2)CC1)c1ccccc1F | 41% | -3 | -32 | 15% | ?
Cc1ccc(CC(=O)Nc2nc3ccccc3[nH]2)cc1C | ? | 28 | 41 | -4% | ?
CCOc1ccc(N(CC(=O)NC2CCCCC2)S(=O)(=O)c2c(C)noc2C)cc1 | 15% | -2 | -5 | 2% | 0%
COc1ccc2c(c1)C(c1ccc(N3CCOCC3)cc1)=NNC(c1cccnc1)=N2 | 1% | 2 | -16 | 10% | ?
CCCCCNC(=O)c1ccc2c(c1)ncn2-c1ccc(OC)cc1 | 21% | 7 | -7 | -5% | ?
CC(=O)[C@H]1[C@H](C#N)CC2C3CC=C4C[C@@H](O)CCC4(C)C3CCC21C (stereo partly specified) | · | -1 | -4 | · | ·
Cc1ccc(S(=O)(=O)N2CCN(C3CC4CCC3C4)CC2)cc1 (stereo unspecified) | 15% | 2 | 23 | -1% | 6%
S=C(Nc1ccc2nsnc2c1)NC1CCCCC1 | 6% | 59* | 88* | -29% | 62%
Cc1cc(C(=O)Nc2ccc3c(c2)OCCO3)nn1C(C)(C)C | 78% | 79* | 140* | 0% | 169%
Cc1cccc(NC(=O)c2ccc(Cl)nc2)n1 | 103% | 15 | 23 | -5% | 55%
COc1ccc(/C(C)=N/Nc2nc3ccccc3n3cnnc23)cc1OC | ? | 19* | 40* | -2% | ?
O=C(Nc1nc2ccc(Br)cc2s1)c1ccco1 | ? | 30* | · | -26% | 194%
CN(C)S(=O)(=O)c1ccc(NCC2COc3ccccc3O2)c([N+](=O)[O-])c1 (stereo unspecified) | 13µM* | 27* | 49 | 24% | -9%
Cc1c(C)c2c(c(C)c1O)CC[C@@](C)(CCC[C@@H](C)CCC[C@@H](C)CCCC(C)C)O2 | -10% | · | · | · | -10%
COc1ccccc1N1CCN(C(=O)CSc2ccccc2)CC1 | 51% | 27* | 65* | -3% | ·
S=C(NCC1CCCO1)Nc1ccc(Cl)cc1 (stereo unspecified) | 90% | 16* | 56 | 29% | 14%
CCCS(=O)(=O)N1CCCC(C(=O)N2CCN(C(=O)OCC)CC2)C1 (stereo unspecified) | ? | -3 | -11 | 2% | 7%
Cc1cccc(NCCC(=O)c2ccc([N+](=O)[O-])cc2)c1C | 38% | 3 | 11 | -2% | 6%
O=C(Nc1nnc(C2CC2)s1)C1CCCO1 (stereo unspecified) | 3% | 12 | 28 | · | 5%
Cc1cc(C(=O)CN2C(=O)CCC2=O)c(C)n1Cc1ccccc1 | ? | 30* | 20 | -6% | ·
Cc1ccc(NC(=O)c2ccc(OC(=O)c3ccco3)cc2)cc1 | 4% | 36* | 73* | -10% | 189%
COC(=O)c1ccc(Cl)cc1NC(=O)/C=C/c1ccc(C)o1 | 0% | -3 | -4 | 10% | -1%
Cc1ccc(OCC(O)CN2CCOCC2)cc1 (stereo unspecified) | -12% | -3 | · | 3% | 18%
Cc1cc(NS(=O)(=O)c2ccc(NC(=O)COc3ccc(Cl)c(C)c3)cc2)no1 | -3% | -2 | 1 | 9% | -14%
